Structures can show the parent of a compound that is named as a salt. ± gives the standard deviation of the averaged measurements.
Legend:
Test in all cases: growth (OD600 after 10 h); higher = more growth (less inhibition)
[1] = system: E. coli TESEC Alr+ wild-type control; conditions: compound 0.1 mM; raw OD600 reference: median of DMSO wells 0.241, cell-free background 0.041
Procedure: (§1)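 TESEC Mtb Alr E. coli, or the Alr+ wild-type control, in 384-well plates with Prestwick library compounds at 0.1 mM and 1% DMSO, across arabinose induction levels of 1E3 to 1E7 nM. Growth is read as OD600 after 10 h at 37 °C in triplicate biological replicates.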

E. coli TESEC Mtb Alr [2] = conditions: compound 0.1 mM
Procedure: as §1

E. coli TESEC Mtb Asd = conditions: compound 0.1 mM
Procedure: (§2)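 TESEC E. coli strains in which the native enzyme is deleted and replaced by arabinose-inducible Mtb Asd, DapB, CysH or TrpD, each grown in its selective medium. Strains were screened against the Prestwick library at 0.1 mM and 1% DMSO in 384-well format at low and high arabinose induction. Growth is read as OD600 after 10 h in triplicate.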

E. coli TESEC Mtb DapB = conditions: compound 0.1 mM
Procedure: as §2

E. coli TESEC Mtb Alr [3] = conditions: compound 0.1 mM; remark: listed apart in the source
Procedure: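 TESEC Mtb Alr E. coli (ΔaraC ΔtolC ΔentC Δalr ΔdadX, arabinose-inducible Mtb Alr) or the Alr+ wild-type control strain, grown in defined M9-fructose medium without D-alanine in 96-well plates with Prestwick library compounds at 0.1 mM and 1% DMSO. Low Alr induction is 0.1 µM arabinose and high induction is 10 mM arabinose.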

[4] = arabinose 1000 nM, raw OD600 reference: median of DMSO wells 0.294, cell-free background 0.041
[5] = arabinose 10000 nM, raw OD600 reference: median of DMSO wells 0.264, cell-free background 0.041
[6] = arabinose 100000 nM, raw OD600 reference: median of DMSO wells 0.201, cell-free background 0.041
[7] = arabinose 1000000 nM, raw OD600 reference: median of DMSO wells 0.193, cell-free background 0.041
[8] = arabinose 10000000 nM, raw OD600 reference: median of DMSO wells 0.146, cell-free background 0.041
[9] = arabinose induction (level): High, raw OD600 reference: median of DMSO wells 0.331, cell-free background 0.041
[10] = arabinose induction (level): Low, raw OD600 reference: median of DMSO wells 0.417, cell-free background 0.041
[11] = arabinose induction (level): High, raw OD600 reference: median of DMSO wells […], cell-free background 0.041
[12] = arabinose induction (level): Low, raw OD600 reference: median of DMSO wells 0.227, cell-free background 0.041
[13] = arabinose 100 nM, raw OD600 reference: median of DMSO wells 0.413, cell-free background 0.052
[14] = arabinose 10000000 nM, raw OD600 reference: median of DMSO wells […], cell-free background 0.052

SMILES | growth [1] | growth (E. coli TESEC Mtb Alr [2]; [4]) | growth (E. coli TESEC Mtb Alr [2]; [5]) | growth (E. coli TESEC Mtb Alr [2]; [6]) | growth (E. coli TESEC Mtb Alr [2]; [7]) | growth (E. coli TESEC Mtb Alr [2]; [8]) | growth (E. coli TESEC Mtb Asd; [9]) | growth (E. coli TESEC Mtb Asd; [10]) | growth (E. coli TESEC Mtb DapB; [11]) | growth (E. coli TESEC Mtb DapB; [12]) | growth (E. coli TESEC Mtb Alr [3]; [13]) | growth (E. coli TESEC Mtb Alr [3]; [14])
CCN(C)C(=O)Oc1cccc([C@H](C)N(C)C)c1 [Rivastigmine] | 0.243 ± 0.0069 | 0.293 ± 0.004 | 0.302 ± 0.0098 | 0.213 ± 0.02 | 0.19 ± 0.021 | 0.156 ± 0.0029 | 0.325 ± 0.068 | 0.343 ± 0.067 | 0.188 ± 0.01 | 0.281 ± 0.04 | 0.418 ± 0.0056 | 0.342 ± 0.016
NC(=O)CN1CCCC1=O [Piracetam] | 0.245 ± 0.0091 | 0.299 ± 0.0073 | 0.27 ± 0.0054 | 0.224 ± 0.034 | 0.184 ± 0.0072 | 0.15 ± 0.0043 | 0.302 ± 0.06 | 0.325 ± 0.092 | 0.202 ± 0.0067 | 0.208 ± 0.028 | 0.415 ± 0.011 | 0.346 ± 0.018
CC(C)C[C@H]1C(=O)N2CCC[C@H]2[C@]2(O)O[C@](NC(=O)[C@@H]3C=C4c5cccc6[nH]c(Br)c(c56)C[C@H]4N(C)C3)(C(C)C)C(=O)N12 [Bromocryptine mesylate] | 0.108 ± 0.0027 | 0.112 ± 0.058 | 0.108 ± 0.0015 | 0.187 ± 0.12 | 0.0887 ± 0.025 | 0.191 ± 0.013 | 0.208 ± 0.056 | 0.117 ± 0.047 | 0.236 ± 0.07 | 0.229 ± 0.018 | 0.401 ± 0.0088 | 0.323 ± 0.067
CC(=O)O[C@H]1CC[C@@]2(C)C(=CC[C@@H]3[C@@H]2CC[C@]2(C)C(=O)CC[C@@H]32)C1 [Dehydroisoandosterone 3-acetate] | 0.198 ± 0.065 | 0.239 ± 0.019 | 0.253 ± 0.01 | 0.144 ± 0.0063 | 0.106 ± 0.015 | 0.134 ± 0.0039 | 0.315 ± 0.044 | 0.391 ± 0.0042 | 0.181 ± 0.005 | 0.225 ± 0.017 | 0.376 ± 0.012 | 0.0699 ± 0.0044
COc1ccc(CN2CCNCC2)c(OC)c1OC [Trimetazidine dihydrochloride] | 0.228 ± 0.0052 | 0.3105 ± 0.0026 | 0.268 ± 0.0047 | 0.23 ± 0.024 | 0.172 ± 0.0071 | 0.162 ± 0.0046 | 0.301 ± 0.068 | 0.307 ± 0.11 | 0.197 ± 0.0097 | 0.242 ± 0.028 | 0.409 ± 0.014 | 0.33 ± 0.019
CN(C)[C@@H]1C(=O)C(C(N)=O)=C(O)[C@@]2(O)C(=O)C3=C(O)c4c(O)cccc4[C@@](C)(O)[C@H]3C[C@@H]12 [Tetracycline hydrochloride] | 0.0422 ± 0.00046 | 0.0426 ± 0.0035 | 0.04053 ± 0.00032 | 0.0418 ± 0.0011 | 0.04083 ± 0.00025 | 0.0422 ± 0.00068 | 0.0539 ± 0.0012 | 0.0592 ± 0.0072 | 0.0495 ± 0.0014 | 0.0516 ± 0.0028 | 0.0567 ± 0.0019 | 0.0604 ± 0.0025
COc1ccc2c(c1)[C@]13CCCC[C@@H]1[C@H](C2)N(C)CC3 [Dextromethorphan hydrobromide monohydrate] | 0.1976 ± 0.0013 | 0.25 ± 0.005 | 0.255 ± 0.0068 | 0.2 ± 0.027 | 0.154 ± 0.0044 | 0.142 ± 0.002 | 0.168 ± 0.015 | 0.29 ± 0.045 | 0.17 ± 0.015 | 0.232 ± 0.031 | 0.42 ± 0.006 | 0.355 ± 0.015
CC(CCc1ccccc1)NC(C)C(O)c1ccc(O)cc1 (centres undefined) [Nylidrin] | 0.215 ± 0.0087 | 0.297 ± 0.018 | 0.285 ± 0.013 | 0.167 ± 0.0039 | 0.16 ± 0.0093 | 0.144 ± 0.002 | 0.351 ± 0.062 | 0.495 ± 0.048 | 0.222 ± 0.027 | 0.243 ± 0.0092 | 0.404 ± 0.014 | 0.316 ± 0.013
C[C@]12CC[C@H]3[C@@H](CCC4=CC(=O)CC[C@@H]43)[C@@H]1CC[C@@H]2O [Nandrolone] | 0.154 ± 0.0082 | 0.201 ± 0.014 | 0.226 ± 0.012 | 0.118 ± 0.0031 | 0.0814 ± 0.0003 | 0.115 ± 0.0021 | 0.106 ± 0.0027 | 0.267 ± 0.1 | 0.1471 ± 0.0014 | 0.159 ± 0.0037 | 0.408 ± 0.0099 | 0.211 ± 0.0078
c1ccc2c(c1)Nc1ccccc1S2 [Phenothiazine] | 0.157 ± 0.0061 | 0.215 ± 0.0099 | 0.265 ± 0.011 | 0.209 ± 0.015 | 0.198 ± 0.013 | 0.201 ± 0.0046 | 0.377 ± 0.076 | 0.177 ± 0.014 | 0.209 ± 0.034 | 0.236 ± 0.03 | 0.415 ± 0.0099 | 0.344 ± 0.021
C=CCN1CC[C@]23c4c5ccc(O)c4O[C@H]2C(=O)CC[C@@]3(O)[C@H]1C5 [Naloxone hydrochloride] | 0.244 ± 0.012 | 0.266 ± 0.026 | 0.27 ± 0.016 | 0.192 ± 0.021 | 0.178 ± 0.0076 | 0.137 ± 0.0051 | 0.295 ± 0.066 | 0.498 ± 0.028 | 0.202 ± 0.0047 | 0.255 ± 0.059 | 0.419 ± 0.0087 | 0.317 ± 0.026
O=C(CCCN1CCC2(CC1)C(=O)NCN2c1ccccc1)c1ccc(F)cc1 [Spiperone] | 0.214 ± 0.0064 | 0.273 ± 0.019 | 0.276 ± 0.011 | 0.1711 ± 0.0014 | 0.169 ± 0.0073 | 0.149 ± 0.0039 | 0.274 ± 0.066 | 0.43 ± 0.042 | 0.188 ± 0.013 | 0.218 ± 0.038 | 0.409 ± 0.0039 | 0.354 ± 0.027
CCN(CC)C(C)C(=O)c1ccccc1 (centres undefined) [Amfepramone hydrochloride] | 0.25 ± 0.0034 | 0.259 ± 0.051 | 0.261 ± 0.014 | 0.179 ± 0.027 | 0.187 ± 0.0038 | 0.141 ± 0.0089 | 0.256 ± 0.064 | 0.447 ± 0.047 | 0.202 ± 0.018 | 0.218 ± 0.021 | 0.411 ± 0.0098 | 0.325 ± 0.016
c1ccc2nc(N3CCNCC3)ccc2c1 [Quipazine dimaleate salt] | 0.232 ± 0.008 | 0.298 ± 0.016 | 0.25 ± 0.0049 | 0.212 ± 0.04 | 0.177 ± 0.0045 | 0.148 ± 0.0043 | 0.223 ± 0.013 | 0.257 ± 0.015 | 0.215 ± 0.019 | 0.216 ± 0.012 | 0.402 ± 0.0069 | 0.371 ± 0.02
N[C@@H]1C[C@H]1c1ccccc1 [Tranylcypromine hydrochloride] | 0.241 ± 0.013 | 0.285 ± 0.018 | 0.28 ± 0.0083 | 0.203 ± 0.02 | 0.19 ± 0.0048 | 0.141 ± 0.0022 | 0.354 ± 0.034 | 0.388 ± 0.012 | 0.183 ± 0.0098 | 0.23 ± 0.012 | 0.411 ± 0.011 | 0.371 ± 0.024
CCCC(C)C1(CC)C(=O)NC(=O)NC1=O (centres undefined) [Pentobarbital] | 0.233 ± 0.0093 | 0.279 ± 0.016 | 0.255 ± 0.013 | 0.233 ± 0.019 | 0.203 ± 0.011 | 0.143 ± 0.0092 | 0.451 ± 0.018 | 0.399 ± 0.087 | 0.2 ± 0.01 | 0.265 ± 0.014 | 0.4 ± 0.018 | 0.369 ± 0.0053
C[C@]12CC[C@H](O)C[C@H]1CC[C@@H]1[C@@H]2C[C@@H](O)[C@]2(C)[C@@H](C3=CC(=O)OC3)CC[C@]12O [Digoxigenin] | 0.228 ± 0.005 | 0.299 ± 0.018 | 0.257 ± 0.0041 | 0.201 ± 0.016 | 0.17 ± 0.0032 | 0.14 ± 0.0016 | 0.262 ± 0.025 | 0.458 ± 0.024 | 0.1864 ± 0.00095 | 0.244 ± 0.0061 | 0.408 ± 0.02 | 0.331 ± 0.011

Source: the supplement of paper PMC9262897, “Low-cost anti-mycobacterial drug discovery using engineered E. coli” (Nature Communications, 2022)
